Screening results from PubChem BioAssay.
A selection: hits, their analogues and other compounds. The true share with any hit is near 3%.
TR SRC2 fluor cs: counter-screen for TRb-SRC2 inhibitors: fluorescence interference; TRb/SRC2 Texas Red total fluorescence interference; Potency, µM (titrated, usually from 106 µM), for inactives: at the highest dose fluorescence change, negative = quenching; hit rate 0.29% among 280,000; active means well fitted curve in either direction with a large enough effect; inconclusive means small, poorly fitted or top-dose-only effect
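Flags fluorescent or light-absorbing compounds by total fluorescence, S + 2P, at 555 nm excitation and 632 nm emission. Mixture: 20 nM Texas Red SRC2 peptide, 0.6 uM human TRb LBD, 1 uM T3, 5% DMSO; compound exposure 5 h at ambient temperature.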
Tau fluor counter: counter-screen for tau fibril formation inhibitors; hit rate 0.93% among 280,000; Potency, µM (highest dose often 57.7 µM), for inactives: at the top dose activity change, negative = decrease; tau K18 P301L Alexa594 fluorescence, heparin fibrillization; AID 1463; further: nearly all actives have a fitted effect of over 55% in size
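Human tau K18 P301L (15 uM unlabeled, 0.24 uM Alexa 594-labeled) in 100 mM sodium acetate pH 7 with 20 uM heparin, 6 hr at 37 C. ThT 30 uM added, 1 hr ambient; Alexa 594 FP and total fluorescence read at 555/632 nm.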
Tau FP inhib: inhibitors of human tau fibril formation; P10636; K18 P301L tau heparin fibrillization, Alexa594 FP, 6 h; Potency, µM (highest dose often 57.7 µM), for inactives: top-dose activity, negative = inhibition, hits mostly inhibitors; hit rate 0.39% among 280,000; further: nearly all actives have a fitted effect of over 55% in size
Target sequence (P10636 561-689 P618L limits assumed): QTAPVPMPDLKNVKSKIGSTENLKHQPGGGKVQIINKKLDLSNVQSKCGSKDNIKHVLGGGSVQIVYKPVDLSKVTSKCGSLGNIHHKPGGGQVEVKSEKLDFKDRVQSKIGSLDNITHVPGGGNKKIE
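Human K18 P301L fragment (15 uM unlabeled plus 0.24 uM Alexa 594-labeled) in 100 mM sodium acetate pH 7 with compound, aggregation induced by 20 uM heparin for 6 hr at 37 C. ThT (30 uM) added for 1 hr, then Alexa 594 FP read.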
TRb SRC2 PPI: disrupts binding of human TR beta to SRC2; P10828; TRbeta-SRC2 peptide binding, fluorescence polarization; receptor liganded with 1 µM T3; Potency, µM (doses to about 106 µM), without a hit: at the highest dose activity change, negative = inhibition, usual class: inhibitors; hit rate 0.065% among 280,000; AID 1469;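 further: plate controls were bound peptide for no effect and peptide without receptor for full effect; nearly all actives have a fitted effect of over 50% in size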
Target sequence (P10828 whole entry, looked up): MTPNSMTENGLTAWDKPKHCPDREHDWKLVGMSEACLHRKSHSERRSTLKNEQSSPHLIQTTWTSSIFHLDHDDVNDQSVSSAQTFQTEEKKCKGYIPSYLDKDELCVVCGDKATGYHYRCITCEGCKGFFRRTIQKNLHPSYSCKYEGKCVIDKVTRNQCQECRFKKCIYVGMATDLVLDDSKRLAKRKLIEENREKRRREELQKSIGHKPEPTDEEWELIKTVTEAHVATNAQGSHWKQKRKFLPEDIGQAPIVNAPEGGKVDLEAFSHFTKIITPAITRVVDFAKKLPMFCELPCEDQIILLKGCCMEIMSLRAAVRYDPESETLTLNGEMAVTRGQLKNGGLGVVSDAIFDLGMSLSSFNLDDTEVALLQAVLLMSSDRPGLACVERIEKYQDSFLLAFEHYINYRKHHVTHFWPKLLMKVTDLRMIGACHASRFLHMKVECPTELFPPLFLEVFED
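Read-out is fluorescence polarization (555 nm excitation, 632 nm emission) of a Texas Red SRC2 coactivator peptide; loss of signal reflects blocked binding to human TRb ligand-binding domain in the presence of 1 uM T3.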
Tau fibril ThT: inhibitors of human tau fibril formation, thioflavin T binding. P10636. recombinant tau K18 P301L (four-repeat tau fragment), heparin-induced fibrillization, ThT fluorescence. Potency, µM (doses to about 57.4 µM), without a hit: at the top dose activity, negative = inhibition, most hits filed as inhibitors. hit rate 2.1% among 270,000. AID 1460; further: nearly all actives have a fitted effect of over 55% in size
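Tau K18 P301L fragment (15 uM unlabeled plus 0.24 uM Alexa 594-labeled) in 100 mM sodium acetate pH 7 with compound, fibrillization induced by 20 uM heparin for 6 hr at 37 C. Thioflavin T (30 uM) added, fluorescence read after 1 hr (ex 450, em 510 nm).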
The depositor's hits bear a star; u = inconclusive; x = not tested or not shown; ! = not confirmed by another sample; [ ] = another dose, or the depositor's remark. Unless noted, the call rests on the fitted dose curve; in most records, active means well fitted curve in the direction sought with a large enough effect; inconclusive means small, poorly fitted or top-dose-only effect, or another doubt; inactive means no such curve, though single readings can be large; an effect the other way counts as inactive or inconclusive. Unless noted, on the % scale 0 is the no-effect control and ±100 the full control effect; potency means the concentration at half of the fitted maximal effect.

SMILES	TR SRC2 fluor cs	Tau fluor counter	Tau FP inhib	TRb SRC2 PPI	Tau fibril ThT
CCCCn1cc(S(=O)(=O)c2ccc(Cl)cc2)c(=O)c2cc(F)c(N3CCCC(C)C3)cc21 (stereo not given)	100µM*[quencher]	9%	8%	-15%	-3%
Cc1ccc(NC(=O)Nc2cn(CC(C)C)c(=O)c3ccccc23)cc1N(C)C	-8%	25µM*[quencher]	u	2%	u
Fc1ccccc1-n1ncc2c1ncn1nc(-c3ccccc3Cl)nc21	-11%	-20%	-9%	-1%	u
COc1ccc(OC)c(C(C)NC(=O)Cn2c(=O)cc(C)c3c(C)nn(-c4ccc(C)cc4)c32)c1 (stereo not given)	-1%	-2%	2%	0%	9%
CCN(CC)c1ccc2cc(/C(N)=N/NC(=O)c3cccs3)c(=O)oc2c1	-3%	-4%	-7%	0%	0.79µM*
CCOC(=O)C1=C(CSc2nc3c(cc2C#N)CCC3)OC(N)=C(C#N)C1c1ccccc1 (stereo not given)	0%	u	-7%	4%	u
Cc1c(CN2CCCC(C)C2)c(O)n(CCO)c(=O)c1C#N (stereo not given)	-1%	-2%[2.34 µM]	4%	-5%	-4%
O=C(Nc1ccc(-c2csc(Nc3ccc(Cl)cc3)n2)cc1)c1cc([N+](=O)[O-])cc(C(F)(F)F)c1	0%	7.1µM*[quencher]	u	5%	u
CCCSc1ncc(Cl)c(C(=O)N(Cc2cccc(Cl)c2)C2CCS(=O)(=O)C2)n1 (stereo not given)	9%	-13%	3%	-1%	-4%
COc1ccc(Nc2nnc(-c3cc4c(ccc5ccccc54)oc3=O)s2)cc1	6%	u	3%	-2%	5µM*
CCCCOc1ccc(CSCCNC(=S)Nc2ccccc2)cc1	3%	u	u	0%	-3%
CCCCc1nnc(NC(=O)C2CC(=O)N(c3ccc4c(c3)OCCO4)C2)s1 (stereo not given)	2%	-14%	4%	2%	-9%
COC(=O)CCC(=O)OC1(C)C(=O)C2=CN(CCN3CCOCC3)C(c3ccc(OC)cc3)=CC2=C(Br)C1=O (stereo not given)	-5%[11.2 µM]	-2%[11.6 µM]	u	3%[11.2 µM]	7.1µM*!
CCOCCOC(=O)c1ccc(NC(=O)/C=C/c2ccc(OC)c(OC)c2)cc1	0.89µM*[quencher]	-22%	u	-17%[53 µM]	13%
CC1(OC(=O)C2CCCC2)C(=O)C=C2C=C(c3ccsc3)OC=C2C1=O (stereo not given)	-1%	u	u	12%	16µM*
Cc1cc([N+](=O)[O-])c(C)cc1-c1ccc(/C=N/NC(=O)c2cccnc2)o1	4%	u	u	5%	7.1µM*
NC1=NC(=O)/C(=C\c2ccc(O)c([N+](=O)[O-])c2)S1	-12%	-5%	8%	12%	u
O=C(N/N=C/c1ccc(O)c2ncccc12)c1cccc(Br)c1	-4%	u	14%	-5%	6.3µM*
COc1cccc(C(=O)Nc2nc(-c3nnn(-c4cccc(Cl)c4C)c3C)ns2)c1	-3%	-14%	-6%	7%	5%
S=C(Nc1ccc(Cl)c(Cl)c1)NC1CCCCC1	1%	u	u	6%	5%
Cc1ccc(NC(=O)Cn2c(=O)n(Cc3ccccc3)c(=O)c3c2c2cc(C)ccc2n3C)cc1	-5%	-4%	-6%	-4%	-7%
Cc1cc(N2CCN(C)CC2)nc2ccc(NC(=S)N3CCN(c4ccc(Cl)cc4)CC3)cc12	-3%	u	0%	-2%	u
CCc1ccccc1Nc1nn2c(=O)c3ccc(C(=O)NCCCOC(C)C)cc3nc2s1	-7%	-4%	-13%	8%	u
CCCCCC(=O)Nc1nc(C)c(-c2csc(Nc3cc(Cl)ccc3C)n2)s1	4%	u	7%	0%	u
CCS(=O)(=O)N1CC(=O)N(c2ccc(C)c(C)c2)C(C)(C(=O)NC2CCCCC2)C1 (stereo not given)	4%	5%	-10%	-2%	16%
SMILES	TR SRC2 fluor cs	Tau fluor counter	Tau FP inhib	TRb SRC2 PPI	Tau fibril ThT
CC(=O)c1cccc(NC(=O)c2ccc3nc(C(C)C)oc3c2)c1	-7%	7%	4%	8%	-1%
Cc1ccc(S(=O)(=O)N[C@H]2COC(=O)C/C=C\[C@H](C)[C@@H](NS(=O)(=O)c3ccc(C)cc3)COC(=O)C/C=C\[C@@H]2C)cc1	2%[11.2 µM]	-11%[11.6 µM]	-2%[11.6 µM]	5%[11.2 µM]	-8%[11.5 µM]
CCC1CN(C(=O)N2CCC(C(=O)NCc3ccc(N(C)C)cc3)CC2)c2ccccc2O1 (stereo not given)	2%	-18%	9%	-1%	-16%
CCN(CC)c1ccc(/C=N/NC(=O)c2ccc3nc[nH]c3c2)cc1	-6%	u	7%	0%	2.8µM*
CCOc1ccc(NC(=O)Nc2cccc(C(=O)O)c2)cc1	-1%	-9%	5%	5%	-11%
Cc1cc(C)cc(NS(=O)(=O)c2ccc(N3CCCCS3(=O)=O)cc2)c1	0%	-18%	-2%	-9%	3%
O=C(Nc1nc(-c2ccccn2)cs1)c1ccc([N+](=O)[O-])o1	-11%	u	u	7%	13µM*
C=CCN1C(=O)/C(=c2\sc3nc(=O)c(Cc4ccc(OC)c(OC)c4)nn3c2=O)c2ccccc21	-4%	-30%	u	4%	28µM*
CN=C(Nc1cc(Cl)ccc1Cl)SC1CC(=O)N(c2ccc(C(=O)OC)cc2)C1=O (stereo not given)	-10%	u	28µM*	3%	7%
O=[N+]([O-])c1ccc(N/N=C/c2ccc(O)c(O)c2O)c(S(=O)(=O)N2CCOCC2)c1	u	u	10µM*	21%	4µM*
Cc1nn(-c2ccccc2)c(Cl)c1/C=N/Nc1ccc(S(=O)(=O)Nc2ccccc2C(=O)O)cc1[N+](=O)[O-]	u	u	13%	10%	8.9µM*
CCC1CN(C(=O)NCc2ccc(C)cc2)c2ccccc2O1 (stereo not given)	u	16µM*[quencher]	u	-8%	u
O=c1cc(-c2ccccc2Cl)oc2ccc([N+](=O)[O-])c(O)c12	-2%	-18%[81.3 µM]	-3%[81.3 µM]	12%	11µM*
COc1ccc(OC)c(C2=Nn3c(nnc3-c3ccc(OC)c(OC)c3)SC2)c1	-1%	x	x	-7%	x
CCC1CN(C(=O)N2CCC(C(=O)N3CCN(c4ccccc4F)CC3)CC2)c2ccccc2O1 (stereo not given)	0.014µM*[quencher]	14µM*[quencher]	10%	-3%	u
O=C(Nc1cccc(-c2csc(Nc3ccc(Cl)cc3)n2)c1)c1cc([N+](=O)[O-])cc(C(F)(F)F)c1	-1%	7.1µM*[quencher]	5%	-7%	u
CCOC(=O)c1cnc2ccc(C)cc2c1Nc1ccc(N(CC)CC)cc1	-3%	u	u	1%	13µM*
COc1ccc(N/C=C\C(=O)c2ccc3c(c2)OCO3)cc1	0%	-28%	3%	0%	u
CCOc1ccc(NC(=O)Nc2cc(OCC(F)(F)F)cc(OCC(F)(F)F)c2)cc1	-3%	0%	1%	4%	10%
O=C1OCC/C1=C\c1ccc2c(c1)OCO2	0%	-8%	0%	3%	-11%
N#Cc1ccc2c(c1)NC(=O)C1CCCN21 (stereo not given)	-1%	-17%	u	-2%	20µM*
O=C(Nc1cc(Sc2nc3ccccc3s2)cc([N+](=O)[O-])c1)c1ccccc1	-18%	4µM*[quencher]	5%	3%	0%
COC(=O)CCC(=O)OC1(C)C(=O)C2=CN(CCCCO)C(c3ccc(OC)cc3)=CC2=C(Br)C1=O (stereo not given)	-1%[11.2 µM]	6%[11.6 µM]	6%[11.6 µM]	0%[11.2 µM]	15%[11.5 µM]
CCc1cc2c(cc3c(=O)n(CC(=O)NC4CCC(C)CC4)nc(CC)n32)s1 (stereo not given)	9%	-15%	-4%	7%	-17%
COc1ccc(-c2oc(NC(C)=O)c(C#N)c2-c2ccc(OC)cc2)cc1	-2%	16µM*[quencher]	u	1%	u
